Inconclusive results are not listed. The source made the active and inactive calls. Unless noted, the call rests on the fitted dose curve; in most records, active means well fitted curve in the direction sought with a large enough effect in the repeat runs; inconclusive means weak or mixed curves; inactive means no such curve, though single readings can be large; an effect the other way counts as inactive or inconclusive.
Tests used:
[1] = qHTS assay for small molecules that induce genotoxicity in human embryonic kidney cells expressing luciferase-tagged ATAD5 (AID 651632); further: nearly all actives have a fitted effect of over 15% in size
Method in brief: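 Cells were seeded at 2,000 per well, dosed with compound, and incubated 16 hr at 37C in 5% CO2. Luciferase activity was then quantified after a 30 min room-temperature incubation with Amplite.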

[2] = qHTS assay for small molecules that induce genotoxicity in human embryonic kidney cells expressing luciferase-tagged ATAD5 - cell viability (AID 651634; calls by dose curve; further: nearly all actives have a fitted effect of over 25% in size)
Method in brief: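 Cells (HEK293T, luciferase-tagged ATAD5) are seeded at 2,000 per well, dosed with compound or DMSO vehicle, and incubated 15.5 hr at 37C and 5% CO2. CellTiter-Fluor is added for 30 min before fluorescence is measured.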

[3] = qHTS assay for small molecule disruptors of the mitochondrial membrane potential - cell viability (AID 720634; calls by dose curve;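 further: human HepG2 liver cancer cells; series mostly up to about 83 µM; nearly all actives have a fitted effect of over 20% in size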)
Method in brief: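 Cytotoxicity was measured by ATP quantitation in HepG2 wells that had first been treated with compound for 1 hr and stained with m-MPI dye; CellTiter-Glo incubation was 30 min at room temperature.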

[4] = qHTS assay to test for compound auto fluorescence at 590 nm (red) in HepG2 cells (AID 720674)
Method in brief: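 Intrinsic compound fluorescence in the red window (Ex/Em 540/590 nm) is measured in attached HepG2 cells exposed for 1 hr, DMSO vehicle as baseline, benchmarked to Rose Bengal sodium.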

[5] = qHTS assay to test for compound auto fluorescence at 535 nm (green) in HepG2 cells (AID 720675)
[6] = qHTS assay to test for compound auto fluorescence at 460 nm (blue) in HEK293 cells (AID 720678)
Method in brief: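 Blue-channel (Ex/Em 405/460 nm) intensity measured in HEK293 cultures after overnight compound exposure at 37C; signal expressed relative to triamterene. Cells plated 2,000 per well in 10% dialyzed FBS medium and allowed 4-5 hr to attach.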

[7] = qHTS assay to test for compound auto fluorescence at 590 nm (red) in HEK293 cells (AID 720679)
Method in brief: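 Red-channel autofluorescence (Ex/Em 540/590 nm; Rose Bengal sodium reference) was measured after overnight 37C, 5% CO2 exposure of attached HEK293 cells, 2,000 per well in medium with 10% dialyzed FBS.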

[8] = qHTS assay for small molecule disruptors of the mitochondrial membrane potential (AID 720635); further: potency means the concentration at half of the fitted maximal effect
Method in brief: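 HepG2 cells (2,000/well) attached overnight at 37C, then took compound for 1 hr at 37C, 5% CO2. Mito-MPS dye was added for 30 min; fluorescence was read at 490/535 nm (monomers) and 540/590 nm (aggregates).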

[9] = qHTS assay for small molecule agonists of the p53 signaling pathway - cell viability (AID 651633; calls by dose curve;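 further: p53RE-bla HCT reporter cells with a stable beta-lactamase p53 reporter; series mostly up to about 83 µM; nearly all actives have a fitted effect of over 30% in size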)
Method in brief: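 p53RE-bla cells, seeded at 4,000 per well and rested 5 h at 37 C/5% CO2, received compounds in DMSO for 16 h at 37 C. CellTiter-Glo was then added, and luminescence was read after 30 min at room temperature to gauge cytotoxicity.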
On the % scale 0 is the no-effect control and ±100 the full control effect.

CC(C)(C)NCCO
inactive: outcome [1] | Potency [2] | outcome [3] | outcome [4] | outcome [5] | outcome [6] | outcome [7]

CC(C)CCC(=O)CCC(C)C
inactive: outcome [1] | Potency [2] | outcome [3] | outcome [6] | outcome [7]

CCCCCCCCCCCCCC(=O)OC
inactive: outcome [1] | Potency [2] | outcome [4] | outcome [5] | outcome [6] | outcome [7]

CO/N=C(/C(=O)N[C@@H]1C(=O)N2C(C(=O)O)=C(Cn3nnc(C)n3)CS[C@H]12)c1csc(N)n1
inactive: outcome [1] | Potency [2] | outcome [3] | Potency [8] | outcome [4] | outcome [5] | outcome [6] | outcome [7]

O=C(O)c1c(Cl)ccc(Cl)c1Cl
inactive: outcome [1] | Potency [2] | outcome [4] | outcome [5] | outcome [6] | outcome [7]

CCN(CCC#N)c1ccccc1
inactive: outcome [1] | Potency [2] | outcome [3] | outcome [4] | outcome [5] | outcome [6] | outcome [7]

O=S1(=O)CCCC1
inactive: outcome [1] | outcome [9] | Potency [2] | outcome [4] | outcome [5] | outcome [6] | outcome [7]

CNC(=O)C(c1ccccc1)c1ccccc1
inactive: outcome [1] | outcome [9] | Potency [2] | outcome [4] | outcome [6] | outcome [7]

CCCCCCCC[Si](OCC)(OCC)OCC
inactive: outcome [1] | outcome [3] | outcome [4] | outcome [6] | outcome [7]

Cc1ccccc1N1CCN(CCc2nnc3n2CCCC3)CC1
inactive: outcome [1] | outcome [9] | Potency [2] | outcome [4] | outcome [5] | outcome [7]

CCCCC(CC)COC(=O)c1ccccc1 (stereo unspecified)
inactive: outcome [1] | outcome [9] | Potency [2] | outcome [5] | outcome [6] | outcome [7]

O=c1cc(O)c(Cl)c[nH]1
inactive: outcome [1] | Potency [2] | outcome [3] | Potency [8] | outcome [4] | outcome [5] | outcome [7]

Cc1cccc(NC(=S)N(C)C)c1
inactive: outcome [1] | Potency [2] | outcome [3] | outcome [4] | outcome [5] | outcome [7]

COc1ccc(N=Nc2cc(C)c(N=Nc3ccc(S(=O)(=O)O)cc3)cc2OC)cc1
inactive: outcome [1] | Potency [2] | outcome [3] | outcome [4] | outcome [5] | outcome [7]

CCCOCCOCCOCCO
inactive: outcome [1] | outcome [9] | Potency [2] | outcome [4] | outcome [5] | outcome [6] | outcome [7]

CC(CC(=O)O)CC(C)(C)C (stereo unspecified)
inactive: outcome [1] | outcome [9] | Potency [2] | outcome [6] | outcome [7]

Cn1c(=O)c2c(ncn2CC2OCCO2)n(C)c1=O
inactive: outcome [1] | Potency [2] | outcome [4] | outcome [5] | outcome [6] | outcome [7]

O=CO
inactive: activity change, negative = cytotoxicity [9] 17.2% [at 8.08 µM] | activity change, negative = cytotoxicity [3] 10.1% [at 8.08 µM] | fluorescence, % of fluorescein control [5] -0.0157% [at 9.17 µM] | fluorescence, % of triamterene [6] 0.001% [at 9.17 µM] | fluorescence, % of fluorescent control [7] 0.473% [at 9.17 µM]

O=[Si]=O
inactive: outcome [1] | Potency [2] | outcome [3] | Potency [8] | outcome [4] | outcome [5] | outcome [7]

Nc1cc(Cl)cc(S(=O)(=O)O)c1O
inactive: outcome [1] | Potency [2] | outcome [3] | outcome [4] | outcome [5] | outcome [7]

O=C(/C=C/c1ccccc1)NCCO
inactive: outcome [1] | Potency [2] | outcome [3] | Potency [8] | outcome [5] | outcome [6] | outcome [7]

CCC(CO)CO
inactive: outcome [1] | Potency [2] | outcome [4] | outcome [5] | outcome [6] | outcome [7]

CCCCC[Si](OCC)(OCC)OCC
active: Potency [8] 48.6 µM
inactive: outcome [1] | Potency [2] | outcome [3] | outcome [4] | outcome [6] | outcome [7]

NC(Cc1c[nH]c2ccccc12)C(=O)O (stereo unspecified)
inactive: Potency [2] | outcome [3] | outcome [4] | outcome [5] | outcome [6] | outcome [7]

Cc1oc(=O)oc1CN1CCN(c2cc3c(cc2F)c(=O)c(C(=O)O)c2n3C(C)S2)CC1 (stereo unspecified)
inactive: outcome [1] | Potency [2] | outcome [3] | outcome [4] | outcome [7]

CN[C@@H]1[C@@H](O)[C@@H](O[C@@H]2[C@H](O)[C@H](O[C@H]3OC(CN)=CC[C@H]3N)[C@@H](N)C[C@H]2N)OCC1(C)O (stereo partly specified)
inactive: outcome [1] | Potency [2] | outcome [3] | outcome [4] | outcome [6] | outcome [7]

From PubChem BioAssay (Tox21)
